FBPA Giardia inh: qHTS Assay for Inhibitors of Fructose-1,6-bisphosphate Aldolase from Giardia Lamblia | A8B2U2 | purified Giardia FBPA | Potency, µM (doses to about 59.6 µM), for inactives: at the top dose activity, negative = inhibition, usual class: inhibitors | 0.71% of 290,000 active; further: potency means the concentration at half of the fitted maximal effect; on the % scale 0 is the no-effect control and ±100 the full control effect; nearly all actives have a fitted effect of over 55% in size
Target sequence (A8B2U2 whole entry, looked up): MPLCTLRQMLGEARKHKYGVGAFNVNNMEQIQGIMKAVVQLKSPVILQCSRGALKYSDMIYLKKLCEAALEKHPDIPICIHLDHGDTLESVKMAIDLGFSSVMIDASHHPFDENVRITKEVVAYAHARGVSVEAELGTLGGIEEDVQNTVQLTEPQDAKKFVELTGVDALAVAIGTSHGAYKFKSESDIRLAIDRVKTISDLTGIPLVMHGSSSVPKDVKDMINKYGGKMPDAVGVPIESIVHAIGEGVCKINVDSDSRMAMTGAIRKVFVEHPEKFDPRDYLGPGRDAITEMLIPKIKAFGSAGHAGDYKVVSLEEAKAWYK
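Giardia FBPA (40 nM reagent) was preincubated 10 min at RT with compound (up to 57.5 uM final), then substrate plus GAPDH/TPI/NAD/arsenate coupling system with diaphorase/resazurin was added; resorufin fluorescence (525/598 nm) was read after 20 min.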
Pf growth 96h: Primary qHTS for delayed death inhibitors of the malarial parasite plastid, 96 hour incubation | AID 504834, 2011 | Potency, µM (doses to about 28.7 µM), for inactives: at the highest dose activity change, negative = inhibition, hits mostly inhibitors | 6.9% of 320,000 active | P. falciparum luciferase reporter growth, 96 h; further: potency means the concentration at half of the fitted maximal effect; on the % scale 0 is the no-effect control and ±100 the full control effect
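Cell-based qHTS: luciferase-tagged P. falciparum in erythrocytes (2% hematocrit, 0.05% parasitemia final) incubated with compounds for 96 hours, 37 C, 5% CO2; luciferase detection reagent then added and luminescence measured.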
NS1 function inh: qHTS Assay for Inhibitors of Influenza NS1 Protein Function. Potency, µM (doses to about 46.1 µM), for inactives: top-dose activity, positive = more growth. AID 2326, 2010. 0.4% of 270,000 active; calls by dose curve; further: potency means the concentration at half of the fitted maximal effect; actives are rising curves; nearly all actives have a fitted effect of over 50% in size
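In this qHTS, NS1 from influenza A is expressed in budding yeast, where it slows growth. Cells are switched from glucose to 2% galactose medium (pH 6.0, -URA), treated with compound, and growth recovery is read at OD600.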
Shiga inhibitor: A qHTS for Small Molecule Inhibitors of Shiga Toxin; Vero cells, Shiga toxin protein synthesis inhibition reporter; inhibition, % at 38.7 µM; 9.2% of 290,000 active; in the data active means inhibition mostly above about 28%, no sharp cut-off; inactive means mostly below about 43%; further: 0% is about no effect
CHX counter: Cycloheximide Counterscreen for Small Molecule Inhibitors of Shiga Toxin. AID 2314, 2010. max response, %. 12% of 300,000 active. cell reporter, cycloheximide protein synthesis inhibition counterscreen; in the data active means max response mostly above about 13%, no sharp cut-off; inactive means mostly below about 14%; further: read at 38.3 µM for the half of the compounds with a filed dose; 0% is about no effect
Pf growth 48h: Primary qHTS for delayed death inhibitors of the malarial parasite plastid, 48 hour incubation; P. falciparum luciferase growth in erythrocytes, 48 h; Potency, µM (highest dose often 28.7 µM), inactives show at the highest dose activity change, negative = inhibition, actives largely listed as inhibitors; 5.9% of 310,000 active; further: potency means the concentration at half of the fitted maximal effect; on the % scale 0 is the no-effect control and ±100 the full control effect
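Cell-based growth assay: transgenic P. falciparum expressing firefly luciferase, cultured in red cells within RPMI 1640 containing 0.5% w/v Albumax, 24 mM bicarbonate and gentamycin. A drop in luciferase activity indicates inhibition.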
* = called active by the depositor; u = inconclusive; x = not tested or not shown; [ ] = remark or other dose. A selection: hits, their analogues and other compounds. The true share with any hit is near 21%. Unless noted, the call rests on the fitted dose curve; in most records, active means well fitted curve in the direction sought with a large enough effect; inconclusive means small, poorly fitted or top-dose-only effect, or another doubt; inactive means no such curve, though single readings can be large; an effect the other way counts as inactive or inconclusive.

SMILES	FBPA Giardia inh	Pf growth 96h	NS1 function inh	Shiga inhibitor	CHX counter	Pf growth 48h
COc1ccc(Oc2ncc3nc(C)c(=O)n(Cc4cccc(OC)c4)c3n2)cc1	-23%	x	x	x	x	x
CO/N=C(\N)c1nonc1N	2%	35%	5%	9	1	4%
CCN(c1nc(N)c(C(=O)N=C(N)N)nc1Cl)C(C)C	-9%	x	-13%	x	x	x
c1ccc(-c2ccc(OCCCNC3CCCC3)cc2)cc1	u	3%	-7%	11	11	13µM*
COc1ccccc1-n1c(C)c2c(OC)cccc(=O)c2c1C	-11%	154%	u	9	12	4.1µM*
O=C(CCCC(=O)N1CCCC1)N1CCCC1	0%	12%	1%	27*	19	x
O=C(Oc1cccc(C(=S)N2CCOCC2)c1)c1ccc([N+](=O)[O-])cc1	-3%	-26%	-10%	3	-4	24%
COc1ccc(CCNC(=O)c2cc(-c3ccc(C)cc3O)n[nH]2)cc1OC	2%	7.4µM*	6%	-4	5	x
CC(=O)N(C)C1=C(O)c2ccccc2C(=O)C1=O	x	u	-2%	18	-5	4%
C[C@H](O)[C@@H]1C(=O)N2C(C(=O)O)=C(SCCN=CN)C[C@@H]12	-7%[21.7 µM]	-14%[12.8 µM]	x	x	x	-2%[12.8 µM]
Cc1ccc(C(=O)N2CCOCC2)cc1Cl	7%	-18%	u	16	-3	22%
CN(Cc1cccs1)C(=O)/C=C/c1ccccc1[N+](=O)[O-]	-5%	-18%	x	69*	31	-5%
CCN1CCN(C(=O)c2cc3cc(F)ccc3[nH]2)CC1	-6%	u	1%	6	-2	u
COc1cccc(C(=O)N/N=C/c2ccc(Oc3ccc([N+](=O)[O-])cn3)c(OC)c2)c1	1%	-2%	14%	42	16	4%
CC(C)Oc1ccc(C(=O)Nc2nnc(C3=COCCO3)o2)cc1	x	u	x	x	x	-25%
COc1ccc(C(=O)N(Cc2ccccc2)c2cccc(C)c2)cc1S(=O)(=O)N1CCOCC1	x	5.2µM*	x	x	x	10µM*
CCN(CC)c1ccc2cc(/C(N)=N/NC(=O)c3cccs3)c(=O)oc2c1	-2%	69%	u	9	14	17%
CCN(CC)CCCNC(=S)N(Cc1cccnc1)Cc1cc2cc(C)ccc2[nH]c1=O	3%	5.9µM*	-5%	18	-2	2.3µM*
O=C(O)c1cc(N=Cc2c(O)c3ccccc3oc2=O)ccc1O	-16%	38%	-1%	-4	-3	35%
Cc1cc(C)nc(NC(=O)c2ccc([N+](=O)[O-])o2)n1	-14%	247%	-5%	13	7	-6%
COc1ccc(NC(=O)CCNS(=O)(=O)c2cc(Br)ccc2Br)cc1S(N)(=O)=O	1%	-4%	16%	-5	12	1%
O=C(N1CCOCC1)C1(c2ccccc2)CCCCC1	-4%	17%	8%	-14	-2	-3%
CC(=O)Oc1ccc(-c2ccc(C(=O)Nc3cccc(S(=O)(=O)N4CCOCC4)c3)cc2)cc1	-3%	u	-20%	30	9.4*	u
Cc1cccc(N2CN=C3SCC(=O)N3C2)c1	2%	38%	0%	-5	-1	95%
O=C(Nc1cccc(S(=O)(=O)N2CCCC2)c1)c1cc(S(=O)(=O)N2CCOCC2)ccc1F	x	u	x	x	x	9.3µM*
COc1ccc(NS(=O)(=O)c2ccc3c(c2)N(C(C)=O)CC(C)S3)c(OC)c1 (centres undefined)	x	u	-7%	-4	6	5%
Cc1ccccc1C(=O)Nc1cccc(-c2ccc3nncn3n2)c1	12%	-13%	x	28	12	u
Clc1ccccc1OCc1nc(-c2ccncc2)no1	-1%	u	-67%	86*	49*	143%
CCCS(=O)(=O)N1CCCC(C(=O)NCCN(CC)c2ccccc2)C1 (centres undefined)	12%	13µM*	2%	17	-5	u
